Test results: PubChem BioAssay AID430 (Sanford-Burnham Center for Chemical Genomics, 2006)
About 1,100 (1.7%) of roughly 63,000 compounds were called active. This is one part of a sample in which actives are shown more often than they occur. No stated cut-off is given here; in the data, active means cytotoxicity above about 50%; inactive means the rest. Entries with a potency or affinity are not part of this list.

experiment: HPDE-C7 pancreatic duct cell viability loss – fluorescence, HTS (AID 430); conditions: HPDE-C7 pancreatic duct cells viability, at 10 µM, stronger effect = higher value;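 further: cells exposed to compound for 48 hours before viability readout; 0% = vehicle and 100% = reference cytotoxic drug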

SMILES | cytotoxicity
CS(=O)(=O)Nc1cccc2cccnc12 | 6.6% (inactive)
Cn1c(CCCOc2ccc(Cl)cc2Cl)nnc1SCC(=O)Nc1nccs1 | 1% (inactive)
CC1CC(C)CN(C(=O)C(NS(=O)(=O)c2ccc3c(c2)oc(=O)n3C)C(C)C)C1 (stereo not given) | 9.9% (inactive)
Cc1ccc(S(=O)(=O)C2(C(=O)N3CCCCCC3)CC2)cc1 | 6% (inactive)
CC(C)Cn1c(CN(Cc2ccccc2)Cc2ccccc2)nc2c1c(=O)n(C)c(=O)n2C | 51.7% (active)
Nc1nnc(-c2ccco2)s1 | -4.3% (inactive)
Cc1cc(NC(=O)c2ccccc2-c2ccccc2C(=O)O)no1 | 5.8% (inactive)
Cc1cccc(N2CCN(C(=O)c3ccc(N4CCCC4=O)cc3)CC2C)c1 (stereo not given) | -1.7% (inactive)
Cn1c(CNC(=O)c2ccc(F)cc2)nc2ccccc21 | 0.8% (inactive)
O=C(c1cnn2c(C(F)(F)F)cc(-c3ccco3)nc12)N1CCCc2ccccc21 | 4.7% (inactive)
Cc1nc2ccccc2n1-c1ccccc1 | -4% (inactive)
Cn1c(OCc2cccnc2)nc2c1c(=O)n(Cc1ccc(Cl)cc1)c(=O)n2C | 44% (inactive)
CSCCOC(=O)c1[nH]c2c(c1C)C(=O)CC(c1ccco1)C2 (stereo not given) | 64.9% (active)
Cc1ccc(/C=c2/sc3nnc(-c4ccccc4Cl)n3c2=O)o1 | 69.7% (active)
COc1ccc(CN2CCC(=O)NC2=O)cc1 | 6.7% (inactive)
O=C(O)CCC(=O)Nc1ccccc1C(=O)NC1CCCCC1 | -16.8% (inactive)
CCOC(=O)C1=C(N)n2c(s/c(=C\c3cccnc3)c2=O)=C(C(=O)OC)C1c1cccnc1 (stereo not given) | 10.6% (inactive)
COc1cccc(C(=O)Nc2cccc(-c3nnc(-c4ccccc4)o3)c2)c1 | 3.9% (inactive)
O/N=C(/Cc1ccccn1)c1ccccc1 | 2% (inactive)
CCNC(=O)NC(=O)C(C)Oc1ccc(C(=O)OC)cc1 (stereo not given) | 2.8% (inactive)
Cc1cc(O)c(-c2cc(C(=O)Nc3ccc(S(=O)(=O)N4CCOCC4)cc3)[nH]n2)cc1C | 1% (inactive)
COc1ccc(OC)c(NC(=O)c2cc(-c3ccc(C)cc3O)n[nH]2)c1 | -13.3% (inactive)
CCN1C(=O)c2cccc3c(S(=O)(=O)Nc4nc(C)cs4)ccc1c23 | 58.9% (active)
O=C(NCCc1cccc(Cl)c1)c1cccnc1 | -6% (inactive)
CCCCC(c1nnnn1CS(=O)(=O)c1ccc(C)cc1)N1CCN(c2ccccc2)CC1 (stereo not given) | -30% (inactive)

SMILES | cytotoxicity
CCN1CCN(c2nc3ccccc3nc2C(C#N)C(=O)OCc2ccccc2)CC1 (stereo not given) | 58% (active)
COC(=O)c1c(NC(=O)c2ccoc2C)sc2c1CCC2 | -21% (inactive)
COc1ccccc1NS(=O)(=O)c1ccc(NC(C)=O)cc1 | -0.5% (inactive)
Cc1cc(NC(=O)CCN2C(=O)c3ccccc3C2=O)no1 | -2.5% (inactive)
CCn1c(=O)c(C(=O)Nn2c(C)nc3ccccc3c2=O)c(O)c2ccccc21 | 21.7% (inactive)
Cc1cccn2c(=O)c3cc(C(=O)N4CCc5ccccc54)n(C)c3nc12 | 10.4% (inactive)
Cc1cccc(N2C(=O)SC(N(C)c3ccccc3)C2=O)c1 (stereo not given) | -8.6% (inactive)
CC1CCC(C(=O)NC(C(=O)NCCN2CCC(C)CC2)C(C)C)CC1 (stereo not given) | -16.7% (inactive)
COc1cc(Cl)ccc1S(=O)(=O)n1nc(C)cc1C | 7.8% (inactive)
CCOC(=O)c1[nH]c(C)c(C(=O)Nc2cc(OC)ccc2OC)c1C | 43.5% (inactive)
COc1ccc(-c2nnc(NC(=O)c3ccc(S(=O)(=O)N4COCC4(C)C)cc3)o2)cc1 | 28.7% (inactive)
c1ccc2nc3c(nc2c1)sc1nc2ccccc2n13 | -6.8% (inactive)
NC(=O)c1nn(-c2ccccc2)nc1NC(=O)CN1CCCCC1 | -13.3% (inactive)
O=C(O)c1cc(-c2ccccc2)nc2ccccc12 | -1.2% (inactive)
COc1ccc(/C=N/n2cc(-c3ccc(OC)cc3)nc2N)cc1 | -8.1% (inactive)
COc1ccccc1-c1nnc(Nc2nc3c(OC)cccc3s2)o1 | 54.9% (active)
COC(=O)c1cc(-c2ccc3c(c2)OCO3)nc2ccccc12 | -9.6% (inactive)
COc1ccc(N2C(=O)CC(N3CCN(C4CCc5ccccc5C4)CC3)C2=O)cc1 (stereo not given) | -10.3% (inactive)
Cc1ccc(NCc2nnc(SCC(=O)Nc3cccc(O)c3)n2CC2CCCO2)c(C)c1 (stereo not given) | 8.8% (inactive)
COc1ccc(CNCC(=O)Nc2cc(C)nn2-c2nc(C)cc(C)n2)cc1OC | 52.9% (active)
O=C(Nc1ccncc1)C1CCCN(S(=O)(=O)c2cccc3cccnc23)C1 (stereo not given) | 53.3% (active)
CC(C)COC(=O)C(N)C(C(=O)OCC(C)C)c1ccccc1 (stereo not given) | -6.4% (inactive)
CC(=O)C1=C(O)C(=O)N(Cc2ccco2)C1c1ccc(F)cc1 (stereo not given) | -1.4% (inactive)
COc1ccc(-c2noc(-c3cc(Cl)ccc3Cl)n2)cc1OC | -2.3% (inactive)
Cc1cc(C(=O)N2CC(C)CC(C)C2)n(-c2ccccc2)n1 (stereo not given) | -6.9% (inactive)
